PubChem BioAssay (Tox21)
Where “and” joins values, the source holds several entries; their conditions need not be identical. Equal values may be shown once. Inconclusive results are not listed. Entries that show only a call come without a potency. Where a structure was tested more than once in an assay, its records may differ in their call. Calls of active or inactive are those of the source. Unless noted, calls follow the shape of the dose curve; as a rule, active = well fitted curve in the direction sought with a large enough effect in the repeat runs; inconclusive = weak or mixed curves; inactive = no such curve, though single readings can be large; an effect the other way counts as inactive or inconclusive.

Key:
[1] = qHTS assay to identify small molecule agonists of the peroxisome proliferator-activated receptor delta (PPARd) signaling pathway - cell viability counter screen (AID 743211); also: nearly all actives have a fitted effect of over 55% in size; also: potency is read from the fitted curve at half-maximal effect
Outline: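 Luminescent ATP viability assay (CellTiter-Glo, 30 min RT) in UAS-bla HEK293H cells carrying the PPAR delta reporter construct, 3000 cells/well, after a 17 h compound treatment at 37 C.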

[2] = molecular target: Peroxisome proliferator-activated receptor delta (Homo sapiens) (UniProt Q03181); assay: qHTS assay to identify small molecule agonists of the peroxisome proliferator-activated receptor delta (PPARd) signaling pathway (AID 743212; calls by dose curve)
Outline: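 Steps: seed PPARd-bla HEK293H cells; incubate 5 h, 37 C, 5% CO2; add compounds in DMSO; incubate, 37 C; add LiveBLAzer B/G FRET substrate; hold 2 h at room temperature; measure fluorescence.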

[3] = qHTS assay to identify small molecule antagonists of the peroxisome proliferator-activated receptor delta (PPARd) signaling pathway - cell viability counter screen (AID 743213); also: nearly all actives have a fitted effect of over 50% in size; also: potency is read from the fitted curve at half-maximal effect
Outline: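 In this counter screen, HEK293H cells carrying a UAS-beta-lactamase reporter are co-treated with test compounds and 300 nM L165041 (final) for 17 h at 37 C; cell viability is quantified by CellTiter-Glo luminescence.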

[4] = molecular target: Peroxisome proliferator-activated receptor delta (Homo sapiens) (UniProt Q03181); assay: qHTS assay to identify small molecule antagonists of the peroxisome proliferator-activated receptor delta (PPARd) signaling pathway (AID 743215; active = well fitted inhibition curve with a large enough effect in the signal ratio in the repeat runs, not every such curve was filed as active; the % refers to the signal ratio;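 also: cells stimulated with agonist L165041 at 300 nM final during compound exposure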; also: potency is read from the fitted curve at half-maximal effect)
Outline: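 Cells: HEK293H with a UAS-driven beta-lactamase reporter responsive to PPARd. Compounds were co-added with L165041 (300 nM, final) and incubated 17 h at 37 C before a 2 h room-temperature FRET substrate step and fluorescence reading.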

[5] = qHTS assay to identify small molecule agonists of the farnesoid-X-receptor (FXR) signaling pathway - cell viability counter screen (AID 743218); also: nearly all actives have a fitted effect of over 45% in size; also: potency is read from the fitted curve at half-maximal effect
Outline: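 Cells were seeded, left 5 h at 37 C and 5% CO2, then dosed with compound in DMSO for 16 h. After the beta-lactamase FRET read, CellTiter-Glo was added and luminescence measured 30 min later.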

[6] = molecular target: Vitamin D3 receptor (Homo sapiens) (UniProt P11473); assay: qHTS assay to identify small molecule antagonists of the vitamin D receptor (VDR) signaling pathway (AID 743223; active = well fitted inhibition curve with a large enough effect in the signal ratio in the repeat runs, not every such curve was filed as active; the % refers to the signal ratio; also: potency is read from the fitted curve at half-maximal effect)
Outline: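 Agonist 1alpha,25-dihydroxyvitamin D3 (3 nM in well) was added with each compound to VDR-bla cells preincubated 4 h. Cells stood 16 h at 37C, then FRET substrate 2 h at room temperature; fluorescence intensity recorded.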

[7] = molecular target: Bile acid receptor (Homo sapiens) (UniProt Q96RI1); assay: qHTS assay to identify small molecule antagonists of the farnesoid-X-receptor (FXR) signaling pathway (AID 743217; active = well fitted inhibition curve with a large enough effect in the signal ratio in the repeat runs, not every such curve was filed as active; the % refers to the signal ratio; also: potency is read from the fitted curve at half-maximal effect)
Outline: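 Cells carrying a UAS-driven beta-lactamase reporter (GeneBLAzer FXR-UAS-bla HEK 293T) were plated and rested 5 h at 37 °C. Compounds in DMSO were added alongside chenodeoxycholic acid agonist at 50 uM final and left 16 h at 37 °C before FRET substrate readout.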

[8] = molecular target: Bile acid receptor (Homo sapiens) (UniProt Q96RI1); assay: qHTS assay to identify small molecule agonists of the farnesoid-X-receptor (FXR) signaling pathway (AID 743220; active = well fitted activation curve with a large enough effect in the signal ratio in the repeat runs, not every such curve was filed as active; the % refers to the signal ratio)
Outline: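 FXR-UAS-bla HEK 293T cells carrying a UAS-driven beta-lactamase reporter were plated for 5 h at 37C/5% CO2, then exposed to DMSO-dissolved Tox21 10K compounds for 16 h at 37C. A LiveBLAzer B/G FRET substrate was loaded for 2 h at room temperature before fluorescence reading.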

[9] = qHTS assay to identify small molecule antagonists of the farnesoid-X-receptor (FXR) signaling pathway - cell viability counter screen (AID 743221; active = well fitted cell-killing curve with a large enough effect in the repeat runs, not every such curve was filed as active; also: nearly all actives have a fitted effect of over 50% in size; also: potency is read from the fitted curve at half-maximal effect)
Outline: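 In GeneBLAzer FXR-UAS-bla HEK 293T cells stimulated with 50 uM chenodeoxycholic acid (final), compounds acted for 16 h at 37 C. Viability was assessed afterwards by CellTiter-Glo luminescence.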

[10] = molecular target: Vitamin D3 receptor (Homo sapiens) (UniProt P11473); assay: qHTS assay to identify small molecule agonists of the vitamin D receptor (VDR) signaling pathway (AID 743222; calls by dose curve)
Outline: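 Cells carrying a VDR-driven beta-lactamase reporter are seeded at 2,000 per well and rested 4 h. Compounds in DMSO are added for 16 h at 37C, and FRET substrate fluorescence is measured after 2 h at room temperature.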

Sequence of Peroxisome proliferator-activated receptor delta (Homo sapiens) (Q03181 whole entry, looked up): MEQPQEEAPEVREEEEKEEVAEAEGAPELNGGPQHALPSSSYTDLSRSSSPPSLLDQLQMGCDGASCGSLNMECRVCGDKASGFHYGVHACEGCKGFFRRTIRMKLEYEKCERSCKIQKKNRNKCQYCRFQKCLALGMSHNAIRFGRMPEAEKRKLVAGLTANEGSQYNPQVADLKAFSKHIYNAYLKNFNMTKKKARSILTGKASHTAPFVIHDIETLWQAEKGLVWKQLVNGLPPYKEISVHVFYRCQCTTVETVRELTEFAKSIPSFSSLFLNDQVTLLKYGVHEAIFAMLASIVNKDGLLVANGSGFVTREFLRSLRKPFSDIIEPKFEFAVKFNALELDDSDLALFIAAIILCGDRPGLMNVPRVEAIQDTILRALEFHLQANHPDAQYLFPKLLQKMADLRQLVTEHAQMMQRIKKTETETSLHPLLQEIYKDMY
Sequence of Bile acid receptor (Homo sapiens) (Q96RI1 whole entry, looked up): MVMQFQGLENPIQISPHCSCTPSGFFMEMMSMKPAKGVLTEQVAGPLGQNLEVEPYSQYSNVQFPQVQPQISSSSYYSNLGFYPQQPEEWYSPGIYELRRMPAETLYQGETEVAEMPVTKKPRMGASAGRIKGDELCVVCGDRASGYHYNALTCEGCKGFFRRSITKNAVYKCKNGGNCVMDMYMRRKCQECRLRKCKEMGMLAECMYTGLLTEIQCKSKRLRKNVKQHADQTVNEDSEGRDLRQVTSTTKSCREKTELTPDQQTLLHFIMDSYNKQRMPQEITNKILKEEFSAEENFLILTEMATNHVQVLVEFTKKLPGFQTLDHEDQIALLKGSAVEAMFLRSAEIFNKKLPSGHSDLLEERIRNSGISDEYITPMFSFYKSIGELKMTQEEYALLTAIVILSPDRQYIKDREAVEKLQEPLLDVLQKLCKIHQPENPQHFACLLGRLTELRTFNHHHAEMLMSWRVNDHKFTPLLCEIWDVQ
Sequence of Vitamin D3 receptor (Homo sapiens) (P11473 whole entry, looked up): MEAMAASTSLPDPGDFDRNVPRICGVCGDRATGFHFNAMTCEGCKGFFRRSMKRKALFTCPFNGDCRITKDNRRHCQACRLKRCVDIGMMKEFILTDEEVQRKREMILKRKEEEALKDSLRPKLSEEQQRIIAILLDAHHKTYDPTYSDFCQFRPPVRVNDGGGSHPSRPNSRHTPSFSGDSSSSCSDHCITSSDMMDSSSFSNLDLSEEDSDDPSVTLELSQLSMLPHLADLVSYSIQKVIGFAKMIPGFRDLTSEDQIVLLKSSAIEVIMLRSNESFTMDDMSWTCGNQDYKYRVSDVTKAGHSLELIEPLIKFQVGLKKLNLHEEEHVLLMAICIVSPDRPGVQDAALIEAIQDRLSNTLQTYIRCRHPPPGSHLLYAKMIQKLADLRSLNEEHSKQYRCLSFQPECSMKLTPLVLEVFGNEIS

| Structure (SMILES) | Potency [1] | outcome [2] | Potency [3] | Potency [4] | Potency [5] | Potency [6] | Potency [7] | Potency [8] | Potency [9] | Potency [10] |
| --- | --- | --- | --- | --- | --- | --- | --- | --- | --- | --- |
| CCCC(CC)CCCCCCCN (stereo not drawn) | inactive | inactive | inactive | inactive | inactive | inactive |  |  |  |  |
| C=C[C@](C)(O)CC[C@@H]1[C@@]2(C)CCCC(C)(C)[C@@H]2CC[C@@]1(C)O | 54.9 µM (active) | inactive | 34.7 µM (active) |  |  |  | 49 µM (active) |  |  |  |
| NCCCCCCNCCCCCCN | inactive | inactive | inactive | inactive | inactive | inactive | inactive | inactive | inactive | inactive |
| C1CC(COCC2CO2)CCC1COCC1CO1 (stereo not drawn) | inactive | inactive | inactive |  | inactive |  | inactive |  | inactive |  |
| CSc1ccc2c(c1)N(CCC1CCCCN1C)c1ccccc1S2 (stereo not drawn) | inactive and 9.44 µM (active) | inactive | 21.8 µM (active) and 13.3 µM (active) | 26.6 µM (active) | 21.8 µM (active) and 16.8 µM (active) |  |  |  | 38.7 µM (active) and 29.8 µM (active) |  |
| Cc1cccc(Br)c1 | inactive | inactive | inactive | inactive | inactive |  |  |  | inactive |  |
| NC(=O)C(=O)N/N=C/c1ccc([N+](=O)[O-])o1 | inactive | inactive | inactive | inactive | inactive |  |  |  | inactive |  |
| CCc1cccc(C)c1 | inactive | inactive | inactive | inactive | inactive | inactive | inactive | inactive | inactive |  |
| CC(C)=C1CC[C@@H](C)CC1=O | inactive | inactive | inactive | inactive | inactive | inactive |  |  | inactive | inactive |
| CCCCCCCCCCCCCCCC | inactive | inactive | inactive | inactive | inactive |  |  |  | inactive |  |
| C[Si](C)(C)Cl | inactive | inactive | inactive | inactive | inactive |  | inactive | inactive | inactive |  |
| Nc1ncnc2c1ncn2[C@@H]1O[C@H](COP(=O)(O)O)[C@@H](O)[C@H]1O | 10.6 µM (active) | inactive | 11.9 µM (active) | inactive |  | inactive |  |  | 13.3 µM (active) | inactive |
| O=C(O)CC(=O)O | inactive | inactive | inactive | inactive | inactive | inactive |  |  | inactive |  |
| CCCCCCCCCCCC(=O)N(CC)CC | inactive | inactive | inactive | inactive |  | inactive | inactive | inactive | inactive |  |
| CCOC(=O)[C@@](C)(N)Cc1ccc(O)c(O)c1 | inactive | inactive | inactive |  | inactive | inactive | inactive | inactive | inactive |  |
| CCCCCCOc1cc(C)c(O)c(C)c1C | inactive | inactive | inactive | inactive | inactive | inactive |  |  |  | inactive |
| Cc1cn[nH]c1 | inactive | inactive | inactive | inactive | inactive |  |  |  | inactive |  |
| CC(=O)OC(OC(C)=O)c1ccc([N+](=O)[O-])o1 | 49.8 µM (active) |  |  |  |  |  |  |  |  |  |
| CCN(CC)CCNc1ccc(CO)c2sc3ccccc3c(=O)c12 | 18.8 µM (active) | inactive | 13.3 µM (active) | 23.7 µM (active) | 13.3 µM (active) |  |  | inactive |  | inactive |
| c1cc2c3c(c1)ccc1cccc(c13)C2 | 56.1 µM (active) | inactive | inactive | inactive |  |  |  |  | inactive | inactive |
| Oc1ccc(-c2ccccc2)c(Cl)c1 | inactive | inactive | inactive | inactive | inactive | inactive |  |  | inactive | inactive |
| CCCCOc1ccc(C(=O)CCN2CCCCC2)cc1 | 11.9 µM (active) | inactive | inactive | inactive | inactive |  | inactive | inactive |  |  |
| Clc1ccc(C(c2ccccc2Cl)C(Cl)Cl)cc1 (stereo not drawn) | 49 µM (active) | inactive | inactive | inactive | inactive |  |  | inactive | inactive |  |
| Cn1cnc2ncnc(N)c21 | inactive | inactive | inactive | inactive | inactive | inactive |  |  | inactive | inactive |
| C(=C/c1ccccc1)/c1ccccc1 | inactive | inactive | inactive | inactive | inactive | inactive | inactive | inactive | inactive | inactive |
| CCCCCCCC/C=C\CCCCCCCC(=O)NCc1ccc(O)c(OC)c1 | 23.7 µM (active) | inactive | 18.8 µM (active) |  | 29.8 µM (active) | 26.8 µM (active) | 29.8 µM (active) | inactive |  |  |
| Cc1cc(Nc2ccc(O)cc2)ccc1N | inactive | inactive | inactive | inactive |  | inactive |  | inactive | inactive |  |
| CC(=O)Oc1ccc(C2(c3ccc(OC(C)=O)cc3)C(=O)Nc3ccccc32)cc1 | inactive | inactive | inactive | inactive | inactive | inactive |  |  | inactive |  |
